Data on 40 sequences can be found in the supplement of paper PMC10338343.

± gives the standard deviation.
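Further: 1 nM active piRISC with 0.1 nM target library at 33 °C single turnover.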

The first experiment relates to MILI (PIWIL2) piRISC loaded with L1MC piRNA (26 nt). As to the kind of experiment: pre-steady-state target cleavage rate (min^-1); guide: L1MC piRNA 5'p-UAACUAAAUACUAUGCAAGCUGUAGG; MIWI and MILI are mouse PIWI proteins and EfPiwi is from a freshwater sponge; tags in brackets are library labels; higher = faster piRNA-guided slicing of the target. The following applies: auxiliary factor: 500 nM mouse GTSF1. Put shortly:
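Cleave-'n-Seq measured uncleaved targets by sequencing after a transcribed, DNA-blocked target RNA library […] was mixed with 1 nM active affinity-purified piRISC holding one synthetic guide, with or without 500 nM GTSF1 partner protein, at 33 °C in HEPES–potassium acetate buffer for 0–8 or 0–960 min. Counts were normalised to depth and to weakly complementary targets, three trials were pooled, and k3 was capped at 0.0001 min^-1. A burst-and-steady-state fit gave the pre-steady-state cleavage rate.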
In the case of UCCUGGAACAGCUAGCAUAGUAUUAAGUUA, the “pre-steady-state target cleavage rate” value stood at 0.192 ± 0.015.
Same read-out and setting: next, UCCUGGAUCAGCUUGCAUAGUAUUUAGUA: 0.263 ± 0.019; UCCUGGAUGUCCUUGCAUACUAUUUAGUUA: 0.0324 ± 0.01.
The same measure, in the same setting: the figure for UCCUGGAUGAGCUUAGCAUAGUAUUUAGUUA is 0.217 ± 0.016; for UCCUCCUACAGCUUGCUAAGUAUUUAGUUA it is 0.17 ± 0.012.
Same read-out and setting: the figure for UCCUGGAUGUCCGUGCAUAGUAUUUAGUUA is 0.0403 ± 0.011; for UCCUCGUUCAGCUUGCAUAGUAUUUAGUUA it is 0.262 ± 0.015.
Regarding UCCUGGUACAGCUUGCAUAGUAUUUGGUUA, the “pre-steady-state target cleavage rate” value worked out at 0.205 ± 0.033.
Still for that read-out and setting: next, UCCUCCUACAGCUUGCAUAGUAUUUUCUAA: 0.143 ± 0.028; UCCUCCACAGCUUGCAUAGUAUUUAGUUA: 0.248 ± 0.014; UCCUGGAUCAGCUUGCAUAGUAUUCAGUUA: 0.179 ± 0.024.
Take UCCUGGUACAGCUUGCUUAGUAUUUAGUUA: the “pre-steady-state target cleavage rate” value amounted to 0.219 ± 0.024.
In the case of UCCUGGAACAGCAUGCUUAGUAUUUAGUUA, the “pre-steady-state target cleavage rate” value worked out at 0.217 ± 0.019.
Turning to UCCUGGAACAGCUUGCAUACUAUUUAGUUA, the “pre-steady-state target cleavage rate” value was 0.0842 ± 0.014.
For the sequence “UCCUGCUACAGCUUGCAUAGUAUUUAGUUG [g2:g25:cont:t1G]”, the “pre-steady-state target cleavage rate” value was 0.145 ± 0.013.
The same measure, in the same setting: the figure for UCCUGGAACAGCUUUCAUAGUAUUUAGUUA is 0.197 ± 0.021.
As for UCCUGCUACAGCUUGCAUAGUAUUUCAGUUA, the “pre-steady-state target cleavage rate” value amounted to 0.335 ± 0.075.
Still for that read-out and setting: the figure for UCCUGGAUGUGCUUGUAUAGUAUUUAGUUA is 0.142 ± 0.017.
On the same count and under the same terms, next, UCCUGGAUCAGGUUGCAUAGUAUAUAGUUA: 0.197 ± 0.017.
As for UCCUGCUACAGCUUGCAUCGUAUUUAGUUA, the “pre-steady-state target cleavage rate” value was determined as 0.168 ± 0.022.
Still for that read-out and setting: next, UCCUGCUACAGCUUGCAUAAUAUUUAGUUA: 0.363 ± 0.034.
The same measure, in the same setting: next, UCCUGGAACAGCUUCCAUUGUAUUUAGUUA: 0.11 ± 0.019.
On the same count and under the same terms, next, UCCUGGAACAGCUUGCAUAGUAUUUACUUA: 0.0894 ± 0.017.
In the case of UCCUGGUACAGCCUGCAUAGUAUUUAGUUA, the “pre-steady-state target cleavage rate” value came to 0.186 ± 0.024.
The same measure, in the same setting: next, UCCUGGAACAGCUUGCAGAGUAUUUAGUUA: 0.193 ± 0.019; UCCUGGAUGAGCGUUGCAUAGUAUUUAGUUA: 0.192 ± 0.017.
The same measure, in the same setting: next, UCCUGGAUCAGCUUGAAUAGUAUUUAGUUA: 0.247 ± 0.017.
On to “UCCUGGAACAGCUUGCAUAGUAUUUAGUUA [g2:g23:cont:t1A]”, for which the “pre-steady-state target cleavage rate” value was 0.297 ± 0.019.
Still for that read-out and setting: the figure for UCCUCCUACAGCUUGCAUAGUAUUUAGUUUA is 0.333 ± 0.019; for UCCUGGUAGAGCUUGCAUAGUUUUUAGUUA it is 0.0231 ± 0.005.
Still for that read-out and setting: the figure for UCCUCCUACAGCUUGCAUAGUUAUUUAGUUA is 0.0152 ± 0.0067; for UCCUGGAUGUCCUAUGCAUAGUAUUUAGUUA it is 0.0987 ± 0.02.
On to UCCUGGAACAGCUAGCAUAGUAAUUAGUUA, for which the “pre-steady-state target cleavage rate” value is 0.155 ± 0.018.
UCCUCGUACACCUUGCAUAGUAUUUAGUUA: the “pre-steady-state target cleavage rate” value turned out to be 0.239 ± 0.022.
As for UCCUGGAUCUCCUUGCAUAGUAUUUAGUUA, the “pre-steady-state target cleavage rate” value was found to be 0.226 ± 0.014.
Same read-out and setting: next, UCCUGGUACAGCUUGCAUAGUAUUUAGUAA: 0.283 ± 0.036; UCCUCCUUCUGCUUGCAUAGUAUUUAGUUA: 0.269 ± 0.018; UCCUCCUACAGCUUGCUUAGUAUUUAGUUA: 0.275 ± 0.015.
Still for that read-out and setting: next, UCCUGCUACAGCUUGCAUAGUAGUUUAGUUA: 0.239 ± 0.032.
Still for that read-out and setting: next, UCCUGCUACAGGAUGCAUAGUAUUUAGUUA: 0.271 ± 0.0083.

Still in this experiment, the particulars now being: auxiliary factor: none (no GTSF1).
Take UCCUGGAACAGCUAGCAUAGUAUUAAGUUA: the “pre-steady-state target cleavage rate” value was 0.00356 ± 0.0025.
Same read-out and setting: next, UCCUGGAUCAGCUUGCAUAGUAUUUAGUA: 0.00426 ± 0.0027; UCCUGGAUGUCCUUGCAUACUAUUUAGUUA: 0.00339 ± 0.0025.
On the same count and under the same terms, next, UCCUGGAUGAGCUUAGCAUAGUAUUUAGUUA: 0.0041 ± 0.0027; UCCUCCUACAGCUUGCUAAGUAUUUAGUUA: 0.00586 ± 0.0019.
The same measure, in the same setting: the figure for UCCUGGAUGUCCGUGCAUAGUAUUUAGUUA is 0.00675 ± 0.0027.
In the case of UCCUCGUUCAGCUUGCAUAGUAUUUAGUUA, the “pre-steady-state target cleavage rate” value was 0.00616 ± 0.0018.
For UCCUGGUACAGCUUGCAUAGUAUUUGGUUA, the “pre-steady-state target cleavage rate” value came out at 0.0142 ± 0.0043.
On the same count and under the same terms, next, UCCUCCUACAGCUUGCAUAGUAUUUUCUAA: 0.00357 ± 0.0031; UCCUCCACAGCUUGCAUAGUAUUUAGUUA: 0.00686 ± 0.0018; UCCUGGAUCAGCUUGCAUAGUAUUCAGUUA: 0.00376 ± 0.0025.
As for UCCUGGUACAGCUUGCUUAGUAUUUAGUUA, the “pre-steady-state target cleavage rate” value was determined as 0.00964 ± 0.0022.
The same measure, in the same setting: next, UCCUGGAACAGCAUGCUUAGUAUUUAGUUA: 0.005 ± 0.0026; UCCUGGAACAGCUUGCAUACUAUUUAGUUA: 0.00298 ± 0.0025; “UCCUGCUACAGCUUGCAUAGUAUUUAGUUG [g2:g25:cont:t1G]”: 0.0083 ± 0.0024.
Same read-out and setting: next, UCCUGGAACAGCUUUCAUAGUAUUUAGUUA: 0.00688 ± 0.0024; UCCUGCUACAGCUUGCAUAGUAUUUCAGUUA: 0.00409 ± 0.0028.
UCCUGGAUGUGCUUGUAUAGUAUUUAGUUA: the “pre-steady-state target cleavage rate” value was 0.0136 ± 0.004.
In the case of UCCUGGAUCAGGUUGCAUAGUAUAUAGUUA, the “pre-steady-state target cleavage rate” value is 0.00574 ± 0.0022.
On the same count and under the same terms, next, UCCUGCUACAGCUUGCAUCGUAUUUAGUUA: 0.006 ± 0.0019; UCCUGCUACAGCUUGCAUAAUAUUUAGUUA: 0.00537 ± 0.0019; UCCUGGAACAGCUUCCAUUGUAUUUAGUUA: 0.00471 ± 0.0022.
On the same count and under the same terms, next, UCCUGGAACAGCUUGCAUAGUAUUUACUUA: 0.003 ± 0.0029; UCCUGGUACAGCCUGCAUAGUAUUUAGUUA: 0.0143 ± 0.004.
The same measure, in the same setting: the figure for UCCUGGAACAGCUUGCAGAGUAUUUAGUUA is 0.00795 ± 0.0019; for UCCUGGAUGAGCGUUGCAUAGUAUUUAGUUA it is 0.00904 ± 0.0031; for UCCUGGAUCAGCUUGAAUAGUAUUUAGUUA it is 0.00991 ± 0.0026.
In the case of “UCCUGGAACAGCUUGCAUAGUAUUUAGUUA [g2:g23:cont:t1A]”, the “pre-steady-state target cleavage rate” value came out at 0.0103 ± 0.0024.
As for UCCUCCUACAGCUUGCAUAGUAUUUAGUUUA, the “pre-steady-state target cleavage rate” value came out at 0.0143 ± 0.0034.
Same read-out and setting: the figure for UCCUGGUAGAGCUUGCAUAGUUUUUAGUUA is 0.00498 ± 0.0023; for UCCUCCUACAGCUUGCAUAGUUAUUUAGUUA it is 0.00383 ± 0.0024.
As to UCCUGGAUGUCCUAUGCAUAGUAUUUAGUUA, the “pre-steady-state target cleavage rate” value was found to be 0.00575 ± 0.0022.
Same read-out and setting: next, UCCUGGAACAGCUAGCAUAGUAAUUAGUUA: 0.00801 ± 0.0026; UCCUCGUACACCUUGCAUAGUAUUUAGUUA: 0.00634 ± 0.0021.
Still for that read-out and setting: the figure for UCCUGGAUCUCCUUGCAUAGUAUUUAGUUA is 0.00588 ± 0.0018; for UCCUGGUACAGCUUGCAUAGUAUUUAGUAA it is 0.00667 ± 0.0024.
Still for that read-out and setting: next, UCCUCCUUCUGCUUGCAUAGUAUUUAGUUA: 0.00966 ± 0.002.
For UCCUCCUACAGCUUGCUUAGUAUUUAGUUA, the “pre-steady-state target cleavage rate” value was 0.00811 ± 0.0021.
In the case of UCCUGCUACAGCUUGCAUAGUAGUUUAGUUA, the “pre-steady-state target cleavage rate” value came out at 0.0034 ± 0.0024.
The same measure, in the same setting: the figure for UCCUGCUACAGGAUGCAUAGUAUUUAGUUA is 0.00941 ± 0.0024.
